Shown are actives, neighbours in structure and some others; about 2.8% of the full set was active somewhere.
Pol eta inh = qHTS for Inhibitors of Polymerase Eta. DNA polymerase eta (Homo sapiens), Q9Y253. Potency, µM (highest dose often 114 µM), for inactives: at the highest dose activity change, negative = inhibition, usual class: inhibitors. recombinant Pol eta, fluorescent DNA replication assay. hit rate 1.2% among 390,000; also: potency is read from the fitted curve at half-maximal effect; % is scaled to controls: 0 for no effect and ±100 for the full control effect
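Fluorescent replication assay: 50 nM final substrate added after a 15 min room-temperature compound preincubation with 10 nM enzyme. Signal taken at 0 min and again at 10 min.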
PI5P4K alpha inh = qHTS for Inhibitors of phosphatidylinositol 5-phosphate 4-kinase (PI5P4K). hit rate 1.2% among 330,000. max response, %. PI5P4Kalpha enzyme, ADP-Glo luminescence, 60 min; stronger effect = lower value; active = max response of -50% or lower; inconclusive = between -30% and -50%; inactive = -30% or higher; also: value at the top dose of about 77 µM; % is scaled to controls: 0 for no effect and ±100 for the full control effect
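ADP-Glo luminescence end-point read after a 60 min room-temperature kinase reaction of PI5P4Kalpha plus substrate, initiated with ATP at 5 microM final. Buffer: 0.038 M HEPES pH 7.4, EGTA, 0.1% CHAPS, 5% DMSO.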
POLI inh = qHTS for Inhibitors of Polymerase Iota | Pol iota fluorescent replication assay, 10 min | DNA polymerase iota (Homo sapiens), Q9UNA4 | AID 588590, 2011 | Potency, µM (series often up to 115 µM), for the others: top-dose activity, negative = inhibition, actives largely listed as inhibitors | hit rate 1% among 390,000; also: potency is read from the fitted curve at half-maximal effect
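Pol iota at 10 nM preincubated 15 min with compounds at room temperature; reaction started with fluorescent substrate, 50 nM final. Fluorescence read kinetically at 0 and 10 min; buffer-only wells as negative control.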
PI4K2A inh = qHTS for small molecular inhibitors of PI4K2A; Phosphatidylinositol 4-kinase type 2-alpha (Homo sapiens), Q9BTU6; purified PI4K2A, ADP-Glo luminescence, 1 h; stronger effect = lower value; activity change, negative = inhibition, % at 76.9 µM; hit rate 0.13% among 420,000; in the data active = activity change below about -50%; inconclusive = mostly about -30% to -49%;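 also: -100% = wells without enzyme as full effect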
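Compounds are screened against recombinant PI4K2A using PI as substrate and ATP, the latter dispensed at 300 microM. Reactions run one hour at ambient temperature before ADP-Glo detection; full inhibition defined by wells lacking enzyme.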
Pol beta inh = qHTS Assay for Inhibitors of DNA Polymerase Beta; P06746; Pol beta primer extension/strand displacement, fluorescence kinetic; Potency, µM (highest dose often 114 µM), for inactives: top-dose activity change, negative = inhibition, hits mostly inhibitors; hit rate 1.3% among 340,000; AID 485314, 2010; also: potency is read from the fitted curve at half-maximal effect; % is scaled to controls: 0 for no effect and ±100 for the full control effect
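Pol beta (10 nM) was preincubated with compound for 15 min at room temperature. The reaction was then started with 50 nM substrate and read immediately and after a further 10 min at room temperature.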
POLK inh = qHTS for Inhibitors of Polymerase Kappa; purified Pol kappa, fluorescent DNA synthesis assay, 10 min; Potency, µM (series often up to 107 µM), without a hit: top-dose activity, negative = inhibition, usual class: inhibitors; hit rate 0.53% among 400,000; also: potency is read from the fitted curve at half-maximal effect; % is scaled to controls: 0 for no effect and ±100 for the full control effect
Target sequence (Q9UBT6 whole entry, looked up): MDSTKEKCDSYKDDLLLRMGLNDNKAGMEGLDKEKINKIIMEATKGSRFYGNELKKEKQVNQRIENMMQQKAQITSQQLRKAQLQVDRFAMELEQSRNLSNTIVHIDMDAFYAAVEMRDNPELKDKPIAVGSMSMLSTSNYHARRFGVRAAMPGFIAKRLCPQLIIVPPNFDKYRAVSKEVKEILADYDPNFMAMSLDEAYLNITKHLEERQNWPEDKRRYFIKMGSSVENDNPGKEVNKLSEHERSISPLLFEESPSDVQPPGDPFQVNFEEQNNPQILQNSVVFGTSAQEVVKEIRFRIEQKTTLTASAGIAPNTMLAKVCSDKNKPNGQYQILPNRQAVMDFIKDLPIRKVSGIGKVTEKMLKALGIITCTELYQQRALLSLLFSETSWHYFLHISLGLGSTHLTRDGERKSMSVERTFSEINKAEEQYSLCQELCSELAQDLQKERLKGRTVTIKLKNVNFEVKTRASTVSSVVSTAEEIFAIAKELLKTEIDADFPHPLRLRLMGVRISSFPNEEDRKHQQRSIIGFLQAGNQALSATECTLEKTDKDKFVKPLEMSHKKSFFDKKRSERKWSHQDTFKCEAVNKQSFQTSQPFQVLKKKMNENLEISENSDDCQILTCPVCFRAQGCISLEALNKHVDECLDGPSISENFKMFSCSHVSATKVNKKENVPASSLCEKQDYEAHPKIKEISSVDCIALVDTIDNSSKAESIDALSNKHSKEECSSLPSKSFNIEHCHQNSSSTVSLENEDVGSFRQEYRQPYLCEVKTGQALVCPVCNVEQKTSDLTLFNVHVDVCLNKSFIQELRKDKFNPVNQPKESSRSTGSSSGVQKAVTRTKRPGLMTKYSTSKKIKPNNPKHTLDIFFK
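Enzyme at 10 nM met test compounds for 15 min at room temperature. Substrate addition (50 nM final) began the reaction, which was monitored by fluorescence at 0 and 10 min.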
TbPGK inh = qHTS for inhibitors of Phosphogylcerate Kinase: Hit Validation Screen | shares compounds with POLK inh | TbPGK coupled GAPDH assay, Kinase-Glo luminescence | Potency, µM (titrated, usually from 57.5 µM), without a hit: top-dose activity change, negative = inhibition, hits mostly inhibitors | hit rate 79% among 500; also: potency is read from the fitted curve at half-maximal effect; % is scaled to controls: 0 for no effect and ±100 for the full control effect; nearly all actives have a fitted effect of over 65% in size
POLI cherry-pick = qHTS for Inhibitors of Polymerase Iota: Confirmatory Assay for Cherry-picked Compounds; Pol iota primer extension, TAMRA/BHQ fluorescence; Potency, µM, actives largely listed as inhibitors; shares compounds with POLK inh; hit rate 77% among 1,500; also: potency is read from the fitted curve at half-maximal effect
Active calls of the source: *; ? = inconclusive; . = no result given; ! = not confirmed by another sample; [ ] = another dose, or the depositor's remark. Unless noted, calls follow the shape of the dose curve; as a rule, active = well fitted curve in the direction sought with a large enough effect; inconclusive = small, poorly fitted or top-dose-only effect, or another doubt; inactive = no such curve, though single readings can be large; an effect the other way counts as inactive or inconclusive.

SMILES	Pol eta inh	PI5P4K alpha inh	POLI inh	PI4K2A inh	Pol beta inh	POLK inh	others
CC(=O)N1CCCC(C)(C(=O)N(C)Cc2cccc3ccccc23)C1 (stereo not drawn)	.	-1	.	2	.	.
CC1=C(C(=O)Nc2ccccc2)C(C(C)C)n2nc(SCc3ccccc3C)nc2N1 (stereo not drawn)	-12%	.	39%	2	2%	17%
Cc1nc(C#N)nc(Oc2ccccc2)c1Cl	.	.	11%	.	.	6%
OC(c1ccc(F)cc1)c1nc(-c2cncnc2)cs1 (stereo not drawn)	.	-6	.	1	.	.
Cc1occc1C(=O)N/N=C/c1ccc2c(c1)OCO2	-10%	-54*	-7%	-65*	28%	8%	TbPGK inh=16µM*
O=C(Nc1nc2ccccc2[nH]1)c1ccccc1F	-17%	-12	21%	-80*	19%	3%	TbPGK inh=8.2µM*
COc1ccc(C(=O)O/N=C(/C)c2cccs2)cc1	-10%	-51*	3%	-92*	14%	-3%	TbPGK inh=5.8µM*
COc1ccccc1NC(=O)COC(=O)c1ccc2c(c1)OCCO2	-1%	10	-10%	-6	.	-15%
CNC(=O)C1(C(F)(F)F)C/C(=C\Cc2ccccc2)CCCO1 (stereo not drawn)	.	.	?	.	.	-6%
Cc1ccc(CNC(=O)c2nnn(CC(=O)Nc3cccc(C)c3C)c2N)cc1	?	1	15%	-2	?	-10%	POLI cherry-pick=27*
COc1cc([C@H]2OC[C@H]3[C@@H]2CO[C@H]3c2ccc(O)c(OC)c2)ccc1O	-15%	0	30%	0	.	-5%
O=C(Cc1ccccc1)NC1CCCCN(Cc2ccc(Cl)cc2)C1=O (stereo not drawn)	.	.	.	-3	.	.
O=C(CSc1nnc(NC(=O)c2ccc(F)cc2)s1)NCc1ccco1	4%	-16	-11%	-2	-9%	-31%
CC(=O)N(C)c1ccc(/C=C2\C=Cc3ccccc32)cc1	.	.	-5%	.	.	2%
Cn1c(N=Nc2ccccc2)nc2ccccc21	-6%	-74*	14%	-87*	-29%	-9%	TbPGK inh=13µM*
O=C(O)c1ccc(COc2ccccc2/C=C2\NC(=O)N(Cc3ccccc3)C2=O)cc1	5%	-17	29%	3	-5%	-18%
O=C(CSc1nc2ccccc2nc1Cc1ccc(Cl)cc1)Nc1ccc2c(c1)OCO2	-18%	.	-13%	-6	1%	-3%[60.1 µM]
C[C@H](N=C(NC#N)Nc1ccncc1)C(C)(C)C	.	.	.	.	.	-8%[19.4 µM]
O=C1CN(C(=O)c2ccc(S(=O)(=O)N3CCCC3)cc2)C(c2ccc(F)cc2)c2cc(F)ccc2N1 (stereo not drawn)	-13%	.	13%	-2	36%	-14%
COc1cccc(/C=N/Nc2ncccc2[N+](=O)[O-])c1OC	-8%	-24	38%	?	-22%	-9%	TbPGK inh=16µM*
CCOc1ccc(/C=N/NC(=O)c2[nH]ncc2Br)c(O)c1	-7%	?	21%	-75*	23%	-1%	TbPGK inh=18µM*
CC1CCC2(CCC(=O)N2C[C@@H](O)c2ccccc2)CC1 (stereo partly drawn)	.	.	.	1	.	.
C=C1CCN(C(C)C(=O)OCc2ccc(C)cc2)S(=O)(=O)c2ccccc21 (stereo not drawn)	.	.	38%	.	.	1%
CN1OC[C@@H]2CN(S(=O)(=O)c3cccc4ccccc34)[C@H](c3ccc(-c4ccccc4)cc3)C[C@@H]21	-22%	17	.	-2	.	.
CCN1/C(=C/C(C)=C/c2sc3ccccc3[n+]2CC)Sc2ccccc21	40µM*	-50*!	32µM*	-51*!	35µM*	?	TbPGK inh=?
SMILES	Pol eta inh	PI5P4K alpha inh	POLI inh	PI4K2A inh	Pol beta inh	POLK inh	others
COc1ccc(-c2cc3c(nn2)-c2ccccc2C3=O)cc1	-21%	?	187%	-56*	37%	-3%	TbPGK inh=4.6µM*
COc1cc(/C=C2\SC(=S)N(CCCCC(=O)O)C2=O)ccc1OS(=O)(=O)c1ccc(C)cc1	?	6	?	-1	.	-27%
O=C(Nc1cccc(Cl)c1)N1CC2CCCN2c2ccccc21 (stereo not drawn)	-18%	.	12%	-1	9%	-1%[60.1 µM]
COc1ccc(NS(=O)(=O)c2cc([N+](=O)[O-])ccc2NN=Cc2ccccc2OCC(=O)O)cc1	?	-17	?	-4	.	-35%
COC(=O)c1cc2oc3ccccc3c2n1CC(=O)Nc1cc(OC)cc(OC)c1	-1%	.	-27%	0	34%	8%
O=C(C[n+]1ccnc2ccccc21)c1ccc(Br)cc1	.	.	46%	.	.	8%
CC(=O)c1cccc(NC(=O)C(C)OC(=O)c2ccc(S(C)(=O)=O)c([N+](=O)[O-])c2)c1 (stereo not drawn)	.	.	-1%	.	.	7%
C/C(=N/NC(=O)c1cc(O)c(O)c(O)c1)c1ccc([N+](=O)[O-])cc1	14µM*	?	?	-5	1.8µM*	13µM*	TbPGK inh=?
O=C(CN1C(=O)/C(=C\c2ccco2)SC1=S)Nc1ccc(O)cc1C(=O)O	8.9µM*	-62*	?	-8	0.4µM*	-6%	TbPGK inh=26µM*
Cc1ccc(-c2onc3ccc(C(=O)/C=C/N(C)C)cc23)cc1	-26%	?	0%	1	?	-20%
COC1=CC(=O)C(O)=C/C1=C\C=C\c1ccccc1	.	.	.	.	.	-19%[60.1 µM]
Cc1ccc2c(=O)c(C(=O)c3ccc(F)cc3)cn(CC(=O)NCc3ccccc3)c2n1	7%	.	4%	-2	33%	1%
O=C(c1coc(=O)c(Br)c1)N1CCOCC1	10µM*	?	?	-11	6.3µM*	?	TbPGK inh=29µM*
COc1ccc(C(C[N+](=O)[O-])c2c(C)[nH]n(-c3ccccc3)c2=O)cc1 (stereo not drawn)	-13%	1	1.6µM*	-27	-2%	-10%	POLI cherry-pick=67*

Screens from PubChem.
